About 83,000 compounds went through this panel and 20% of them were active in at least one assay; those are over-represented in the sample as a whole.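 Interpretation: 100, growth as untreated; towards 0, rising growth inhibition; 0, no net growth; 0 to -100, cell death. Compounds scoring below 10 were considered active.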 Unmarked numbers belong to inactive results. Active and inactive are the calls of the source.

In the assay the test system is HL-60(TB) leukemia. As to the kind of experiment: NCI-60 one-dose screen, 48 h (100 = growth as untreated, 0 = no growth, -100 = all killed). As to conditions: 10 µM unless noted.
As to `CC12CCC(O)CC1=CCC1C2CCC2(C)C3=NN=CC3CC12` (stereo not given), the growth is 103%. As to `COc1ccc(C2=NNC(c3sc(Cl)nc3Cl)C2)cc1` (stereo not given), the growth is 85.8%. On to `C[C@@H]1N=C(c2ccc3ccccc3n2)Nc2nc3ccccn3c2C1=O`, for which the growth is 97.6%. Take `COC(=O)[C@H](Cc1ccc(O)cc1)NC(=O)[C@@H](OC)[C@@H]1Cc2cc3cc(OC4CC(OC5CC(O)C(O)C(C)O5)C(O)C(C)O4)c(C)c(O)c3c(O)c2C(=O)[C@H]1OC1CC(OC2CC(OC3CC(C)(O)C(O)C(C)O3)C(O)C(C)O2)C(O)C(C)O1` (stereo not given in full): the growth was 8.2% (active). As for `O=C1c2ccccc2-c2nccc3cc(Cl)nc1c23`, the figure is 1.84% (active). Consider `COc1c2occc2c(OC)c2c(=O)c(-c3cc(-c4ccc(F)cc4)c(C#N)c(N)n3)c(C)oc12`, for which the growth was 54.7%. As for `COc1ccccc1NC(=O)n1c(=O)cc(C)c2ccc(O)cc21`, the figure is 105%. For the molecule `O=C(CCc1nnco1)c1nc2ccc([N+](=O)[O-])cc2[nH]1`, the growth is 120%.

Regarding `O=C(Nc1cccc(-n2cc(-c3ccncc3)c(-c3cc(O)cc(Cl)c3)n2)c1)Nc1ccc(Cl)c(C(F)(F)F)c1`, the growth was -26.9% (active).

Take `CCCCCCC(C)c1ccccc1O` (stereo not given) (tested in a mixture with another compound): the growth is 113%. On to `CC(CCC(=O)O)[C@H]1CCC2C3C(=O)C[C@@H]4CC(=O)CC[C@]4(C)C3CC(=O)[C@@]21C` (stereo not given in full), for which the growth was 106%. `C/C(=C\CCc1ccsc1)CC/C=C(\C)CCCN1CCN(CCO)CC1`: the growth was -38.3% (active). For `Cn1ccnc1C(=O)/C=C/c1ccc(C(=O)Nc2ccc(S(F)(F)(F)(F)F)cc2)cc1`, the growth is -30.1% (active). With `Cc1cc(NC(=O)c2ccc(C)c(Nc3nccc(-c4cccnc4)n3)c2)cc(-n2cnc(C)c2)c1`, the growth was 22.8%. As for `O=C1CSC(c2c(Cl)cccc2Cl)N1c1nc(Cl)cc(=O)[nH]1` (stereo not given), the figure is 161%; as for `O=C(c1ccccc1)c1cccc(C(Br)Br)c1`, 87.6%; as for `COc1ccc2nc(SCC(=O)Nc3ccccc3C)[nH]c2c1`, 100%. Regarding `C=C1C(=O)O[C@H]2[C@H]1CC/C(COC(=O)NCc1ccc(Cn3c(=O)sn(CCCI)c3=O)cc1)=C\CC[C@@]1(C)O[C@@H]21`, the growth was -9.41% (active). The result for `O=C(NC1=CC(=O)c2ccccc2C1=O)c1ccccc1` reads -30.8% (active); that for `COc1ccc(Oc2nc(Nc3ccc(N4CCCCC4)nc3)ncc2NC(=O)c2cc(OC)cc(OC)c2)cc1`, 0.492% (active); that for `Cc1ccc(-c2onc3c(=O)[nH]nc(-c4ccccc4)c23)cc1`, -8.12% (active). On to `COc1cc(C(=O)Oc2ccccc2OC(=O)c2cc(OC)c(OC)c(OC)c2)cc(OC)c1OC`, for which the growth is 110%. `COc1ccc2[nH]cc(-c3noc(C(=O)c4cn(C)c5ccc(F)cc45)n3)c2c1`: the growth was 81.7%. Take `c1ccc(CC(NCCNC(Cc2ccccc2)c2ccccc2)c2ccccc2)cc1` (stereo not given): the growth was -0.655% (active).

Consider `N#Cc1c(NC(=O)c2ccco2)[n+]([O-])c2cc(F)c(F)cc2[n+]1[O-]`, for which the growth was 38%. Regarding `O=C1C(c2c[nH]c3ccccc23)=C(c2coc3cc(Br)ccc23)C(=O)N1O`, the growth is 103%. As for `Cc1ccc2nc(-c3ccc(OCC(=O)N=Nc4c(O)[nH]c5ccccc45)cc3)[nH]c2c1`, the growth was 88.9%. For the molecule `COc1ccc(/C=C2\N=C(c3cccnc3)N(c3ccccc3)NC2=O)cc1`, the growth was 95%. As for `CCOC(=O)c1ccc(NC(=O)Nc2nccs2)cc1`, the figure is -50.1% (active). As for `CC(C)(C)N1CCC1C(N)=O` (stereo not given), the growth is 92.4%. With `Cc1ncc(C(=O)Nc2ccc(CN3CCN(C)CC3)c(C(F)(F)F)c2)cc1C#Cc1cnc(N)c2ccncc12`, the growth is -52.8% (active). `Oc1c(Cl)cc(Cl)cc1C(c1cc(Cl)cc(Cl)c1O)C(Cl)(Cl)Cl`: the growth is 1.53% (active). In the case of `COc1ccc(C2=NC(=O)NC2c2ccc(OC)cc2)cc1` (stereo not given), the growth is 61.2%. Take `Nc1ncnc2c1N=C(c1ccc3c(c1)OCO3)CC(c1ccc(Cl)cc1)N2` (stereo not given): the growth is 88.1%.

For `CC(=O)Nc1cc2c(cc1Cl)Cc1cc(Cl)ccc1-2`, the growth is 114%. For `N#Cc1ccc(O)c(C2=NCC(c3cccc(Oc4ccccc4)c3)O2)c1` (stereo not given), the growth was -8.73% (active).

For `O=C1Nc2ccccc2/C1=C\c1nc(-c2ccccc2)n2ccccc12`, the growth is 85.6%. `CCN(CC)C(=O)CC1=C(C)/C(=C/c2[nH]c(-c3ccc[nH]3)cc2OC)N=C1C`: the growth is 0.518% (active). For `CC(=O)N(CCCCCCN(C(C)=O)C(C)=O)C(C)=O`, the growth was 108% [100 µM].

For `COC(=O)c1ccc(C(=Nc2ccc(N(C)C(=O)CN3CCN(C)CC3)cc2)c2c(O)[nH]c3ccc(C(=O)OC)cc23)cc1`, the growth is 14.4%.

The values above are taken from PubChem BioAssay (NCI).
